Reference: PubChem BioAssay (NCI)
“And” between values parts separate entries of the source, which are not always exact repeats. Identical values can stand only once. Compounds without any hit were thinned out: in the full panel of roughly 83,000, 20% have a hit.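 Method: cells in 96-well plates; compound added at one concentration; 48 h incubation; percent growth measured; values under 10 scored active.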 Values without a mark were called inactive. The source made the active and inactive calls.

Each compound was assayed on MDA-MB-468 breast (assay: NCI-60 one-dose screen, 48 h (100 = growth as untreated, 0 = no growth, -100 = all killed)). Settings: 10 µM unless noted.

Question: For `C=C[C@@H]1C[C@@H]2Cc3cc(F)ccc3N1O2`, which growth is on record?
Answer: 116%

Question: `c1nc(N2CCOCC2)c2[nH]ccc2n1` was tested. Which growth did it give?
Answer: 108%

Question: `CN1CCN(CCCOc2cccc3nc(Nc4ccc(Cl)c(C(F)(F)F)c4)ccc23)CC1` was tested. Which growth did it give?
Answer: -2.83% (active)

Question: `C/C=C/C=C1\C[C@H]2CO[C@H](O2)C1=O` was tested. Which growth did it give?
Answer: 103%

Question: For `NCCN1CCN(c2nc(-c3ccccc3)nc3nc(-c4ccccc4)oc23)CC1`, which growth is on record?
Answer: -33.6% (active)

Question: `CCOC(=O)c1ccc(C(=N)N)cc1` was tested. Which growth did it give?
Answer: 106%

Question: For `CCCCn1c(=O)c(/C=C/C(=O)/C=C/c2ccc(OC)cc2)cc2cc(Cl)ccc21`, which growth is on record?
Answer: 86.1%

Question: Which growth does the source give for `O=C(/C(=C/c1ccccc1)CBr)c1ccccc1` here?
Answer: -10% (active)

Question: With `COc1ccc2nc(-c3ccc(OC)c(OC)c3)cc(-c3nnc(SCC(=O)Nc4ccc(/C(C)=N\O)cc4)n3-c3ccccc3)c2c1` as the compound, how does the growth read?
Answer: 56.2%

Question: How did the growth turn out when `C[C@H](c1nc2ccc(C#N)cc2[nH]1)[C@H]1CC[C@H]2[C@@H]3CCC4=CC(=O)CC[C@]4(C)[C@H]3CC[C@]12C` was run?
Answer: 15.6%

Question: How did the growth turn out when `Cc1cccc(CN(Nc2ccccc2)c2ccccc2)n1` was run?
Answer: 94.9%

Question: How did the growth turn out when `Cc1ccc(OCCn2ccc(=O)n(CCOc3ccc(Cl)cc3C(=O)c3cc(C)cc(C)c3)c2=O)cc1` was run?
Answer: -0.179% (active)

Question: `COc1cc2c(cc1-c1c(C)noc1C)ncc1nc(C3CCOCC3)n(C3CCC(OC(F)F)CC3)c12` (stereo not given) was tested. Which growth did it give?
Answer: 40.9%

Question: How did the growth turn out when `COC(=O)N/N=C/c1c[n+]([O-])c2ccccc2[n+]1[O-]` was run?
Answer: 110%

Question: Which growth does the source give for `CCCCCCCOc1cccc(/C=C2/C(=O)N=C3SCCCN32)c1` here?
Answer: 56.8%

Question: `COc1ccc(/C(C#N)=C/c2nc3c(N4CCOCC4)nc(Cl)nc3n2C)cc1OC` was tested. Which growth did it give?
Answer: -20.9% (active)

Question: For `Oc1c(Cl)cc(Cl)c2ccc(Cn3cc(-c4ccc(C(F)(F)F)cc4)nn3)nc12`, which growth is on record?
Answer: 39.6%

Question: For `C#CCn1c2c(c3ccccc31)C[C@]1(C)[C@H]3CC[C@@H]4[C@@H]5C(=CCC[C@H]5C(=C)C)CC[C@@]4(C)[C@]3(C)CC[C@H]1C2(C)C`, which growth is on record?
Answer: 117%

Question: How did the growth turn out when `O=C1C=C(Nc2ccccc2)c2ncccc2C1=O` was run?
Answer: -61.3% (active)

Question: For `CCOC(=O)c1ccc(NC(=O)N2CC(C)OC(C)C2)cc1` (stereo not given), which growth is on record?
Answer: 91.7%

Question: For `CC(C)(C)n1cc(-c2ccnc(NCCCNS(=O)(=O)c3ccc(Cl)cc3)c2)c(-c2cccc(O)c2)n1`, which growth is on record?
Answer: -44.5% (active)

Question: Which growth does the source give for `COc1cc(C(=O)c2ccccc2C(=O)O)c(OC)c2c1CCCC2` here?
Answer: 94.7%

Question: `Nc1nccc(OCCO)n1` was tested. Which growth did it give?
Answer: 107%

Question: For `CCCNc1ccc(C2=NCCCN2)cc1`, which growth is on record?
Answer: 87.9%

Question: For `C/C(=N\O)c1ccc(NC(=O)CSc2nnc(-c3cc(-c4ccc(S(N)(=O)=O)cc4)nc4ccccc34)n2-c2ccccc2)cc1`, which growth is on record?
Answer: 63.1%

Question: `COc1ccc(C/C(=C(\C)c2ccc(OCCN3CCCC3)cc2)c2ccc(OCCN3CCCC3)cc2)cc1` was tested. Which growth did it give?
Answer: 33.2%

Question: With `COc1cc2ncnc(Oc3ccc(NC(=O)Nc4ccc(CN5CCOCC5)c(C(F)(F)F)c4)c4ccccc34)c2cc1OC` as the compound, how does the growth read?
Answer: -12.3% (active)

Question: How did the growth turn out when `c1ccc2cc(C[n+]3ccn(CCCCCCn4cc[n+](Cc5ccc6ccccc6c5)c4)c3)ccc2c1` was run?
Answer: 10.1%

Question: With `CCN(CC)c1ccc(C(=N)c2ccc(N(C)C)cc2)cc1` as the compound, how does the growth read?
Answer: 5.37% (active)

Question: Which growth does the source give for `O=C(CCCCCCNC(=O)c1csc(Br)n1)NO` here?
Answer: 26.6%

Question: Which growth does the source give for `COc1ccc(NC(=O)CSc2nnc(-c3cc(-c4ccccc4)nc4ccccc34)n2-c2ccccc2)cc1` here?
Answer: 97.3%

Question: `COc1cccc(C2C(C#N)=C(N)Oc3cc(OC)ccc32)c1` (stereo not given) was tested. Which growth did it give?
Answer: 41.4%

Question: How did the growth turn out when `CCCCCc1c(C)[nH]c(/C=C2\N=C(c3ccc[nH]3)C=C2Oc2ccccc2)c1C` was run?
Answer: -59.3% [100 µM] (active)

Question: With `Cc1cc(Cl)c2c(N(C)C)cccc2n1` as the compound, how does the growth read?
Answer: 77.4%

Question: Which growth does the source give for `O=C(O)C#Cc1ccc(Cl)cc1` here?
Answer: 101%

Question: How did the growth turn out when `Cc1sc2c(c1C)c(=O)nc1c(-c3nc(-c4ccccc4)cs3)n[nH]n12` was run?
Answer: 116%

Question: For `OCCN1CCN(CCO)CC1`, which growth is on record?
Answer: 107% and 103% and 105%

Question: `Nc1ccc(Oc2ccccc2)c(Cl)c1` was tested. Which growth did it give?
Answer: 92.1%

Question: Which growth does the source give for `NC(CC(=O)O)C(=O)OCc1ccccc1` (stereo not given) here?
Answer: 89.4%

Question: With `CN(C)CCCN1c2ccccc2CCc2ccc(Cl)cc21` as the compound, how does the growth read?
Answer: -21.6% (active)
